Here are results for nine compounds from PubChem BioAssay (NCATS).

Results filed as inconclusive are left out. Calls of active or inactive are those of the source. The call rests on the fitted dose curve; in most records, active means well fitted inhibition curve with a large enough effect; inconclusive means small, poorly fitted or top-dose-only effect; inactive means flat fitted curve, though single readings scatter.
Potency means the concentration at half of the fitted maximal effect.

In one experiment the test system is 3D7. The experiment can be described thus: qHTS profiling for inhibitors of Plasmodium falciparum proliferation (AID 504749). Further: nearly all actives have a fitted effect of over 60% in size. To be noted: P. falciparum in erythrocytes, SYBR Green DNA, 72 h; series mostly up to 28.7 µM. The method, boiled down:
(§1)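 Three-day growth assay of blood-stage parasites in erythrocytes (0.3% parasitemia, 2.5% hematocrit) at 37 C, 5% CO2, quantified by SYBR Green DNA staining after overnight detergent lysis.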
For orientation: In qHTS, concentration-response curves come from the screen itself.
On to `CO/N=C(/C(=O)N[C@@H]1C(=O)N2C(C(=O)O)=CCS[C@H]12)c1csc(N)n1`, for which the Potency result was “inactive”. In the case of `Cc1cc(CC(C)CC(C)(C)C)n(O)c(=O)c1` (configuration not stated), the Potency is 2000 nM (active). The same measure, in the same setting: the entry for `CC1CCC(C(C)C)C(OC(=O)c2ccccc2O)C1` (configuration not stated) is “inactive”; for `CO[C@@H]1[C@@H](OC2OC(C)C(OC3CC(C)(O)C(OC(=O)CC(C)C)C(C)O3)C(N(C)C)C2O)[C@@H](CC=O)C[C@@H](C)C(=O)/C=C\C2O[C@H]2C[C@@H](C)OC(=O)C[C@H]1OC(C)=O` (some centres not stated) it is 11200 nM (active). The same measure, in the same setting: the entry for `CCC(=O)O[C@@H](OP(=O)(CCCCc1ccccc1)CC(=O)N1C[C@H](C2CCCCC2)C[C@H]1C(=O)O)C(C)C` (some centres not stated) is “inactive”; for `CC(=O)O[C@@]12CO[C@@H]1C[C@H](O)[C@@]1(C)C(=O)[C@H](O)C3=C(C)[C@@H](OC(=O)C(O)[C@@H](NC(=O)OC(C)(C)C)c4ccccc4)C[C@@](O)([C@@H](OC(=O)c4ccccc4)[C@H]21)C3(C)C` (some centres not stated) it is 25.1 nM (active). `CC1(C)S[C@@H]2[C@H](NC(=O)COc3ccccc3)C(=O)N2[C@H]1C(=O)O`: the Potency entry is “inactive”. The same measure, in the same setting: the figure for `CCN1/C(=C/C=C/C=C/c2sc3ccccc3[n+]2CC)Sc2ccccc21` is 2000 nM (active).

Another experiment relates to 7G8. The experiment is described as above. To be noted: P. falciparum in erythrocytes, SYBR Green DNA, 72 h; series mostly up to 28.7 µM. The method, boiled down: as §1
As to `CO/N=C(/C(=O)N[C@@H]1C(=O)N2C(C(=O)O)=CCS[C@H]12)c1csc(N)n1`, the Potency entry is “inactive”. As for `Cc1cc(CC(C)CC(C)(C)C)n(O)c(=O)c1` (configuration not stated), the Potency is 2820 nM (active). On to `CC1CCC(C(C)C)C(OC(=O)c2ccccc2O)C1` (configuration not stated), for which the Potency entry was “inactive”. The same measure, in the same setting: the same measure for `CO[C@@H]1[C@@H](OC2OC(C)C(OC3CC(C)(O)C(OC(=O)CC(C)C)C(C)O3)C(N(C)C)C2O)[C@@H](CC=O)C[C@@H](C)C(=O)/C=C\C2O[C@H]2C[C@@H](C)OC(=O)C[C@H]1OC(C)=O` (some centres not stated): 8910 nM (active); for `CCC(=O)O[C@@H](OP(=O)(CCCCc1ccccc1)CC(=O)N1C[C@H](C2CCCCC2)C[C@H]1C(=O)O)C(C)C` (some centres not stated): 12600 nM (active); for `CC(=O)O[C@@]12CO[C@@H]1C[C@H](O)[C@@]1(C)C(=O)[C@H](O)C3=C(C)[C@@H](OC(=O)C(O)[C@@H](NC(=O)OC(C)(C)C)c4ccccc4)C[C@@](O)([C@@H](OC(=O)c4ccccc4)[C@H]21)C3(C)C` (some centres not stated): 398 nM (active). On the same count and under the same terms, the entry for `CC1(C)S[C@@H]2[C@H](NC(=O)COc3ccccc3)C(=O)N2[C@H]1C(=O)O` is “inactive”. On the same count and under the same terms, the same measure for `CCN1/C(=C/C=C/C=C/c2sc3ccccc3[n+]2CC)Sc2ccccc21`: 891 nM (active); for `O=NCc1ccc([N+](=O)[O-])o1`: 8910 nM (active).
